V-ATPase pH: yeast V-ATPase proton transport regulation by pHLuorin; S. cerevisiae, pHLuorin cytosolic pH fluorescence; response, % at 10 µM; 350,000 tested, 0.37% active; in the data active = response mostly above about 7.3%, no sharp cut-off; inactive = mostly below about 5.4%; note: actives read high
m5-HT2A agonist: mouse HTR2A agonism via beta-arrestin recruitment; AID 624169; CHO-K1 mHTR2A beta-arrestin complementation, luminescence; percent of 30 µM serotonin response; activation, % at 7.6 µM; P35363; 360,000 tested, 0.66% active;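 active = activation above a run cutoff, the mean activation of all tested compounds plus 3 SD, cut at about 14% in these data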;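 note: 0% = plate median of compound wells and 100% = 30 µM serotonin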
JMJD2C inh: inhibitors of human GASC-1 (JMJD2C) demethylase | Q9H3R0 | GST-JMJD2C(1-420) H3K9me3 demethylation, DELFIA europium | AID 2099 | inhibition, % at 2.35 µM | 330,000 tested, 0.069% active;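 active = more than half of a compound's replicate wells show inhibition beyond 50%, single wells judged on their own value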;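 note: signal counts dimethyl H3K9 product captured on neutravidin plate; 0% = median of DMSO wells and 100% = 0.3 times that DMSO median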
MEX-5 binding: C. elegans MEX-5 TCR-2 RNA binding activity; AID 1832; 300,000 tested, 0.38% active; MEX-5/FITC-TCR2 RNA binding, fluorescence polarization; active compounds read low; activity score (negative = inhibition of binding), % at 10 µM;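 active = inhibition past about -25% in most replicates, and total fluorescence under double the plate's negative control median, limit read from the data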;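 note: 0% = DMSO and -100% = 5 µM competing unlabeled TCR2 RNA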
Target sequence (Q9XUB2 whole entry, looked up): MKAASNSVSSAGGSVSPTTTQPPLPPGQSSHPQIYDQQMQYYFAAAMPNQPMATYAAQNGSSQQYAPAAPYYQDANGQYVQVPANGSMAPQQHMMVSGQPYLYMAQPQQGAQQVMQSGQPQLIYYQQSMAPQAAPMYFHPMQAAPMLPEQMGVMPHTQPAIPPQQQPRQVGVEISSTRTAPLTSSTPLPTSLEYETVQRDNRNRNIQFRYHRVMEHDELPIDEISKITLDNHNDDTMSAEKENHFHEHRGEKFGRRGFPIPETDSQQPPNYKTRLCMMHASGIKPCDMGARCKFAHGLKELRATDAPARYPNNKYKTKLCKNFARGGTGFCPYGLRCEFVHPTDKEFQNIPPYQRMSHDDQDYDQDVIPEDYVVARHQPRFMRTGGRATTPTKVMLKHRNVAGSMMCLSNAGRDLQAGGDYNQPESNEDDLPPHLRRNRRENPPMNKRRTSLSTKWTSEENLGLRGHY
VLA-4 inh: inhibition in a human VLA-4 binding assay | P13612 | VLA-4 expressing cells, ligand binding flow cytometry | inhibition, % (about 7 µM as worked out from the volumes in the protocol) | 330,000 tested, 0.2% active | AID 2557; in the data active = inhibition above about 50%
Exocytosis inh: blocks lytic granule exocytosis; TALL-104 LAMP-1 surface exposure, flow cytometry; cells stimulated with thapsigargin and PMA; inhibition, % at 10 µM; AID 651702; 360,000 tested, 0.66% active;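 active = inhibition above about 55%, limit read from the data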
VLA-4 mod pick: human VLA-4 allosteric modulation in cherry picked compounds | shares compounds with VLA-4 inh | U937 cells, HUTS-21 LIBS mAb binding, flow cytometry; LDV ligand present at threefold Kd | inhibition, % at 6.7 µM | 1,300 tested, 2% active | AID 2813; in the data active = inhibition above about 40%;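 note: 0% = ligand without compound and 100% = no ligand background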
An asterisk follows results filed as active; . = no result given. Rows were chosen to be rich in hits. Some 2.2% of all compounds tested hit in one or more screens of this group.

SMILES | V-ATPase pH | m5-HT2A agonist | JMJD2C inh | MEX-5 binding | VLA-4 inh | Exocytosis inh | VLA-4 mod pick
O=c1[nH]c(=O)n(Cc2ccccc2Cl)c(O)c1/C=C1/C=CC=N1 | 0 | 2 | -20 | -10 | 4 | -3 | .
COc1cccc(CNCCc2ccc(F)cc2)c1 | -2 | 8 | 4 | -2 | 5 | 8 | .
COC(=O)C1C2CC[C@@H](CC1OC(=O)c1ccccc1)N2 (some centres not stated) | 3 | 3 | . | . | 8 | 2 | -1
C=C1[C@H]2CC[C@H]3[C@]4(C)C[C@H](O[C@H]5O[C@H](CO)[C@@H](OS(=O)(=O)O)[C@H](OS(=O)(=O)O)[C@H]5OC(=O)CC(C)C)C[C@@H](C(=O)O)[C@H]4CC[C@]3(C2)[C@H]1O | 1 | 1 | . | . | 57* | -8 | 3
COc1cccc(O)c1CN1CCCC(C(=O)c2ccccc2SC)C1 (configuration not stated) | -4 | -6 | 10 | 1 | 51* | -1 | -4
Cc1cccc(CN2CCCN(Cc3ccc(Cl)cc3)S2(=O)=O)c1 | -1 | -6 | -2 | 0 | 45 | 0 | -1
Cc1cc(C)cc(N2C(=O)NC(=O)/C(=C\c3cccn3-c3ccc(Cl)cc3)C2=O)c1 | -3 | 0 | 15 | -16 | 17 | 44 | .
COC(=O)C1=C(c2ccc(C(C)=O)cc2)C[C@@H]2CC[C@H]1N2C(=O)N1CCC(O)(c2ccc(Cl)cc2)CC1 | -4 | 2 | . | . | 17 | -8 | .
CCOC(=O)c1c(NC(=O)c2c(N)n(CCCOC)c3nc4ccccc4nc23)sc2c1CCCC2 | -1 | 0 | -2 | 4 | 31 | 1 | .
COc1ccc(C(=O)OC2C[C@H]3CC[C@@H](C2)N3O)cc1OC (some centres not stated) | -2 | 1 | 14 | 1 | -18 | -15 | 1
Nc1c(C(=O)NCc2ccco2)c2nc3ccccc3nc2n1Cc1ccccc1 | 4 | 3 | -9 | 2 | -2 | 22 | .
CCOC(=O)c1c(NC(=O)C(c2ccccc2)c2ccccc2)sc2c1C1CCN2CC1 | -4 | 3 | 19 | 0 | -4 | 5 | -3
O=C(C1CCC(=O)N1Cc1ccccc1Cl)N1CCC2(CC1)OCCO2 (configuration not stated) | -1 | 4 | 7 | 2 | -4 | 4 | .
N#CC1C(C#N)C2CCC1C1C2N1c1ccccc1 (configuration not stated) | -3 | 2 | . | . | . | -2 | .
Cc1cc(Cl)ccc1OCC(=O)O | 3 | -1 | -14 | 1 | 56* | -1 | -3
C[C@]12CCC3C(CC[C@H]4C[C@@H](O)CC[C@]34C)C1C[C@@H](N)[C@@H]2O (some centres not stated) | -1 | -2 | 4 | . | 0 | -10 | .
CN1[C@@H]2CC[C@H]1CC(OC(=O)C1C=Nc3ccccc31)C2 (some centres not stated) | -1 | -5 | -14 | 0 | 51* | 0 | 11
Cc1cc(C)cc(N2C(=O)NC(=O)/C(=C\c3cccn3-c3ccccc3)C2=O)c1 | 3 | -2 | -3 | -4 | 44 | 26 | 16
COc1ccc(CC2(CCc3ccncc3)C(=O)NC(=O)NC2=O)cc1OC | -2 | 0 | -5 | -1 | 13 | -3 | .
CN1C2CCC1C(C(=O)O)C(OC(=O)c1ccccc1)C2 (configuration not stated) | -2 | -1 | . | . | 35 | 0 | 3
O=C1CN(O)C(c2ccccc2)=c2cc(Cl)ccc2=N1 | -1 | -5 | -1 | 0 | 101* | 0 | -12
Cc1ccc(CN2CCCN(Cc3ccc(C)cc3)S2(=O)=O)cc1 | 0 | -1 | 0 | -1 | 4 | 1 | .
C/C1=C\[C@@H](C)C/C=C/[C@H]2[C@@H]3O[C@]3(C)[C@@H](C)[C@H]3[C@H](Cc4c[nH]c5ccccc45)NC(=O)[C@]32C(=O)/C=C/C(=O)[C@@H]1O | 0 | 22* | 6 | 0 | 70* | 45 | 37

Screening data from PubChem BioAssay.
